FBPA coupling cs = coupling enzyme interference in Giardia aldolase counter-screen; coupling enzyme system counterscreen, AmpLite Red fluorescence; activity change, negative = inhibition, % at 58.2 µM, hits read low; hit rate 0.67% among 290,000; AID 2472; in the data active = activity change below about -30%
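Counterscreen of the coupled detection system alone, without aldolase: glyceraldehyde-3-phosphate coupling enzymes plus AmpLite Red readout. Compounds at 57.5 uM final, 10 min RT preincubation, 20 min RT reaction, fluorescence 525/598 nm.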
USP1-UAF1 inh = USP1/UAF1 (human) deubiquitinase inhibition; O94782; recombinant USP1/UAF1, Ub-Rhodamine cleavage fluorescence; Potency, µM (series often up to 57.1 µM), without a hit: at the top dose activity change, negative = inhibition, actives largely listed as inhibitors; hit rate 0.23% among 390,000; AID 743255; also: potency is read from the fitted curve at half-maximal effect; nearly all actives have a fitted effect of over 60% in size
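USP1/UAF1 complex at 1 nM was preincubated with compound for 15 min at room temperature, then Ub-Rho substrate (150nM final) was added. Fluorescence (480/540 nm) was read kinetically, 6 reads every 60 seconds.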
Tau FP inhib = inhibitors of human tau fibril formation; P10636; K18 P301L tau heparin fibrillization, Alexa594 FP, 6 h; Potency, µM (doses to about 57.7 µM), for the others: top-dose activity, negative = inhibition, most hits filed as inhibitors; hit rate 0.39% among 280,000; also: potency is read from the fitted curve at half-maximal effect; nearly all actives have a fitted effect of over 55% in size
Target sequence (P10636 561-689 P618L limits assumed): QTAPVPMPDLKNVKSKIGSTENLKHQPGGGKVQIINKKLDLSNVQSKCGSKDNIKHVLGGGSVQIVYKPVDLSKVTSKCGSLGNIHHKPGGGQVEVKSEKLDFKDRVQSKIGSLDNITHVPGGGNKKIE
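Recombinant K18 P301L […], labeled with Alexa 594 at 0.24 uM over 15 uM unlabeled; heparin inducer 20 uM final; 37 C, 6 hr; FP endpoint.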
Tau fluor cs = counter-screen for tau fibril formation inhibitors; tau K18 P301L Alexa594 fluorescence, heparin fibrillization; Potency, µM (titrated, usually from 57.7 µM), for inactives: at the highest dose activity change, negative = decrease; hit rate 0.93% among 280,000; also: potency is read from the fitted curve at half-maximal effect; nearly all actives have a fitted effect of over 55% in size
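Human K18 P301L tau (15 uM unlabeled plus 0.24 uM Alexa 594-labeled, final) in 100 mM sodium acetate pH 7 was mixed with compound and 20 uM heparin and incubated 6 hr at 37 C.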
Tau ThT inhib = tau fibrillization inhibition (ThT binding); P10636; recombinant tau K18 P301L (four-repeat tau fragment), heparin-induced fibrillization, ThT fluorescence; Potency, µM (doses to about 57.4 µM), without a hit: at the highest dose activity, negative = inhibition, hits mostly inhibitors; hit rate 2.1% among 270,000; AID 1460; also: potency is read from the fitted curve at half-maximal effect; nearly all actives have a fitted effect of over 55% in size
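Recombinant human tau K18 fragment […] carrying P301L, 15 uM unlabeled plus 0.24 uM Alexa 594-labeled, was fibrillized with 20 uM heparin in 100 mM sodium acetate pH 7 for 6 hr at 37 C; 30 uM ThT fluorescence read after 1 hr.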
* hit, by the source's call; ? = inconclusive; nt = not tested or not shown; [ ] = remark or other dose. Hits are enriched below; roughly 2.3% of the tested compounds scored in any of these assays. Unless noted, calls follow the shape of the dose curve; as a rule, active = well fitted curve in the direction sought with a large enough effect; inconclusive = small, poorly fitted or top-dose-only effect, or another doubt; inactive = no such curve, though single readings can be large; an effect the other way counts as inactive or inconclusive. % is scaled to controls: 0 for no effect and ±100 for the full control effect.

SMILES	FBPA coupling cs	USP1-UAF1 inh	Tau FP inhib	Tau fluor cs	Tau ThT inhib
CC(=O)c1ccc(N2CCC(c3cc(-c4ccc(Cl)cc4)n[nH]3)CC2)c([N+](=O)[O-])c1	-3	-14%	?	?	4.5µM*
Cn1c(O)c(/C=C2\C=Nc3ccccc32)sc1=Nc1ccc(C(=O)O)cc1	11	?	9%	-26%	nt
Cn1nc(C(C)(C)C)cc1NC(=O)Nc1cc(Cl)cc(Cl)c1	1	-13%	25µM*	7.1µM*[quencher]	-9%
Cc1ccc(-c2noc(C3CCCN(C(=O)c4ccc(C(C)(C)C)cc4)C3)n2)o1 (centres undefined)	-3	-20%	nt	nt	nt
C=C(C(C)=O)C(O)c1ccc2ccccc2c1 (centres undefined)	-3	nt	1%	3%	3%
OC[C@@H]1[C@@H](c2ccccc2)C(c2ccc(F)cc2)=NN1c1ccccc1	-2	-23%	?	10µM*[quencher]	?
CCCOC(=O)c1c(NC(=O)C(C)Sc2nc(-c3ccccc3)cc(C(F)(F)F)n2)sc(C(=O)N(C)C)c1C (centres undefined)	nt	-16%	-9%	-13%	?
Oc1c(C=C2N=c3ccccc3=N2)sc(=S)n1-c1ccc(F)cc1	3	-5%	2%	?	?
C=Cc1ccc(N=Cc2c(O)ccc3ccccc23)cc1	-30*	?	nt	nt	nt
O=C(NC1CCCC1)c1ccc2nc[nH]c2c1	0	-17%	1%	7%	0%
CCOc1ccc2nc(/N=C/c3c(C)[nH]n(-c4ccccc4)c3=O)sc2c1	-14	5%	?	?	14µM*
COn1c2c(c3c4no[n+]([O-])c4ccc31)CCCC2	0	-11%	2%	-17%	?
CNC(=S)N(CCc1c(C)[nH]c2ccc(C)cc12)Cc1cccs1	0	-10%	6%	20µM*[quencher]	?
O=C(NCc1ccccc1)C1=C[C@H](c2ccc(C(F)(F)F)cc2)C[C@H](OCc2ccc(CO)cc2)O1	1	-33%	1%	-11%	-8%
COC(=O)c1c(NC(=O)CCCOc2cccc(C)c2)sc2c1CCC2	nt	-2%	-9%	-18%	?
Cc1ccc(/C=C2/C(=O)c3ccc(C(=O)O)cc3C2=O)o1	-10	?	?	-20%	5.6µM*
CC(=O)Nc1sc(N/N=C\c2ccccc2F)nc1-c1cccs1	0	2%	-2%	?	8.9µM*
CCOc1ccc(Nc2c(S(=O)(=O)c3ccccc3)cnc3ccc(CC)cc23)cc1	nt	-9%	-1%	-24%	?
COc1cc(C(=O)OCC(=O)N(CC(C)C)C2CCS(=O)(=O)C2)cc(OC)c1C (centres undefined)	nt	-22%	nt	nt	nt
O=C(Nc1ccncc1)c1ccc(NS(=O)(=O)c2ccc3[nH]c(=O)[nH]c3c2)cc1	nt	-11%	nt	nt	nt
Oc1ccc(/C=N/Nc2ccc3ccccc3c2)c(O)c1	-4	-1%	?	20µM*[quencher]	18µM*
O=C(O)c1ccc2c(c1)C1C=CCC1C(c1ccncc1)N2 (centres undefined)	-31*	-21%	?	?	25µM*
CCn1c(CNC(=O)c2ccc(OC)cc2)nnc1SCC(=O)Nc1ccc(OC)cc1	nt	-16%	-1%	-7%	-2%
COc1ccc(/C=C(\NC(=O)c2ccc(OC)c(OC)c2)C(=O)N2CCN(C)CC2)cc1	-1	-2%	nt	nt	nt
COc1cccc(CNS(=O)(=O)c2ccc3[nH]c4c(c3c2)CCCCC4)c1	nt	-33%	?	13µM*[quencher]	-9%
SMILES	FBPA coupling cs	USP1-UAF1 inh	Tau FP inhib	Tau fluor cs	Tau ThT inhib
Cc1ccccc1-c1noc(CSc2nc(-c3ccc(F)cc3)cc(=O)[nH]2)n1	nt	?	-7%	-3%	0%
CN1CC=C2C(C#N)=C(N)C(C#N)(C#N)C(c3cccc(Cl)c3Cl)C2C1 (centres undefined)	-6	-21%	?	-25%	?
CCc1cccc2c(/C=N/NC(=O)c3cccc(S(=O)(=O)Nc4ccccc4Cl)c3)c[nH]c12	-2	-27%	-8%	11µM*[quencher]	14µM*
Oc1ccc(NCc2ccccc2OCc2ccccc2Cl)cc1	nt	32µM*	-15%	16µM*[quencher]	28µM*
O=C(COc1ccc(F)cc1)Nc1ccc2nc(SCc3ccccc3)sc2c1	nt	?	-15%	-2%	2%
CCOc1cc(S(=O)(=O)N2CCN=C2Cc2ccccc2)ccc1F	nt	3%	nt	nt	nt
Cc1onc(-c2ccccc2)c1C(=O)Nc1sc2c(c1C#N)CCC2	2	-13%	-2%	-27%	?
O=C(Nc1nc(-c2ccccn2)cs1)c1ccc([N+](=O)[O-])o1	-3	-21%	?	?	13µM*
Cn1c(O)c(N=Nc2nc(-c3ccccc3)cs2)c2ccccc21	-2	-13%	-3%	-21%	2µM*
N#C/C(=C\c1ccc(O)c(O)c1)C(=O)OCCc1cccs1	2	nt	13%	18µM*[quencher]	14µM*
O=C(COC(=O)CCN1C(=O)/C(=C\C=C\c2ccccc2)SC1=S)Nc1cc(F)ccc1F	-3	?	1%	?	6.3µM*
O=C(Nc1ccc2nc(SCC(=O)N3CCCc4ccccc43)sc2c1)c1cccc(Cl)c1	nt	-39%	?	-20%	4%
CC1=CC(=Nc2c(C)n(C)n(-c3ccccc3)c2=O)C=C(C)C1=O	-48*	-16%	?	?	11µM*
CCOC(=O)c1ccc(N2CSC3=C(C#N)C(c4ccc(OC)cc4OC)CC(=O)N3C2)cc1 (centres undefined)	-5	?	-7%	?	25µM*
O=C(Nc1ccccc1)Nc1ccccc1Br	-5	?	-8%	-10%	1%
CCC(C)C(NS(=O)(=O)c1ccc(C)cc1)C(=O)NCCCN1CCOCC1 (centres undefined)	nt	-14%	nt	nt	nt
COc1ccccc1CNc1ccc(N2CCCCC2)cc1	-12	-16%	?	?	22µM*
Cc1ccc(NC(=O)c2ccc(NCCN)c([N+](=O)[O-])c2)cc1Cl	2	-16%	5%	?	13µM*
O=C(Nc1cc(Sc2ccccn2)cc([N+](=O)[O-])c1)c1cccc(F)c1	-1	-26%	4%	7%	4%
N/C(Cc1cccc2ccccc12)=N\OC(=O)Cc1cccs1	-40*	-20%	8%	11%	13%
N#CC(C#N)=C1C=CC=CN1/C(=C\c1ccco1)C(=O)c1ccc(-c2ccccc2)cc1	1	-15%	?	-29%	16µM*

Screens: PubChem BioAssay, National Center for Advancing Translational Sciences (NCATS)
